In all, about 1,100 compounds went through this assay and about 390 (35%) were called active. About 30% were inconclusive and are not listed. This is one part of the list. Unmarked numbers belong to inactive results. Calls follow the shape of the dose curve; as a rule, active = well fitted inhibition curve with a large enough effect; inconclusive = small, poorly fitted or top-dose-only effect; inactive = flat fitted curve, though single readings scatter.
% is scaled to controls: 0 for no effect and ±100 for the full control effect; potency is read from the fitted curve at half-maximal effect.

This assay concerns the target Luciferin 4-monooxygenase (Photinus pyralis) (UniProt P08659). Description: qHTS of Nrf2 Activators: Hit Validation in Secondary FLuc Assay. Also: nearly all actives have a fitted effect of over 65% in size. The following applies: firefly luciferase inhibition counter-screen, luminescence; series mostly up to 57.5 µM; activity, negative = inhibition: at the top concentration. In outline:
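Counter-screen on purified firefly luciferase with ATP and D-luciferin at Km concentrations; compounds flagged if they inhibit the enzyme, indicating possible reporter stabilization rather than ARE activation.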
For orientation: Quantitative high-throughput screening tests each substance at several concentrations.
As for `O=c1cc(-c2ccccc2Cl)oc2c(Br)ccc(O)c12`, the Potency is 2.39 µM (active). For the molecule `CC(C)c1ccc(NC(=O)c2sccc2-n2cccc2)cc1`, the Potency is 10.7 µM (active). `COc1ccccc1NC(=O)c1ncn(-c2ccccc2)n1`: the Potency is 10.7 µM (active).

Turning to `Clc1ccc(-c2nnc(-c3cccc4ccccc34)o2)cc1`, the Potency is 1.35 µM (active). Regarding `O=[N+]([O-])c1cccc(-c2nc(-c3ccccn3)no2)c1`, the Potency is 1.9 µM (active). For the molecule `O=C(CCS(=O)(=O)c1ccccc1)Nc1nc(-c2ccccn2)cs1`, the “activity, negative = inhibition” value was -28.2%. Same read-out and setting: the figure for `O=C(CSc1nnc(-c2cccnc2)o1)c1cc2ccccc2oc1=O` is -5.35%. Consider `Cc1cc(C)cc(NC(=O)Nc2cccs2)c1`, for which the Potency was 2.39 µM (active). For the molecule `COC(=O)[C@@H]1Cc2c([nH]c3ccccc23)C(C)(C)N1C(=O)CCl`, the “activity, negative = inhibition” value was 3.08%. On to `Cc1cccn2c(=O)c(C=NCCO)c(NCc3ccco3)nc12`, for which the “activity, negative = inhibition” value was -5.84%. As to `CC(C)Cc1cc(-c2ccco2)c(C#N)c(N)n1`, the “activity, negative = inhibition” value was -13.5%.

Regarding `CC(=O)Oc1c(-c2ccco2)oc2ccccc2c1=O`, the “activity, negative = inhibition” value is -8.33%. As for `Oc1ccc(Br)cc1-c1cc(-c2ccco2)[nH]n1`, the Potency was 16.9 µM (active). `COc1ccc2c(c1)Cc1c-2cc(Br)c(N)c1Br`: the “activity, negative = inhibition” value is -19.8%. For the molecule `CCOC(=O)N1CCc2c(sc3c2C(=O)NC(c2ccccc2)N3)C1` (stereo not given), the Potency is 6.75 µM (active). Consider `COc1c(C(=O)Nc2nnc(C3CC3)s2)csc1Cl`, for which the Potency was 7.57 µM (active).

As for `Cc1nn(-c2cccc(C(F)(F)F)c2)c(=O)c2ccccc12`, the “activity, negative = inhibition” value was -29.2%.

Regarding `CN1CCN(C(=O)CCN2C(=O)/C(=C/c3cccc(Br)c3)SC2=S)CC1`, the “activity, negative = inhibition” value is -25.4%. With `C/C(=N\NC(=O)c1c[nH]c2ccccc12)c1ccco1`, the Potency is 7.57 µM (active). On to `COc1cc(OCc2ccccc2)c(C(=O)/C=C/c2ccc3c(c2)OCO3)c(OC)c1OC`, for which the “activity, negative = inhibition” value is 2.26%. Consider `CCNc1nc(NCC)nc(N(C)/N=C/c2ccco2)n1`, for which the “activity, negative = inhibition” value is 0.966%.

Consider `CC(=NNC(=O)CSc1nc2ccccc2o1)c1ccco1`, for which the “activity, negative = inhibition” value is 1.42%. For `O=S1(=O)C=C(Sc2nc3cc(Cl)ccc3o2)c2ccccc21`, the Potency is 0.849 µM (active).

Turning to `COc1c(Cl)cc(C(=O)NCc2ccco2)cc1Cl`, the “activity, negative = inhibition” value was 1.36%.

As for `O=C(N/N=C\C=C\c1ccco1)c1cc(-c2ccc3ccccc3c2)n[nH]1`, the Potency is 5.36 µM (active). As to `[O-][n+]1onc2c3ccnnc3ccc21`, the “activity, negative = inhibition” value was -2.23%. For `N#CC1CC(c2ccccc2)=NN1c1ccccc1[N+](=O)[O-]` (stereo not given), the Potency is 3.79 µM (active). As to `COc1ccccc1NC(=O)c1nc(S(=O)(=O)Cc2ccccc2)ncc1Cl`, the Potency was 2.69 µM (active). Take `CNc1ccc(Br)cc(C(=O)/C=C/c2cccc(OC)c2)c1=O`: the Potency is 8.49 µM (active).

As to `COC(=O)c1sccc1NC(=O)c1cccc(F)c1`, the “activity, negative = inhibition” value is 5.88%.

Turning to `CCN(C(=O)Cn1nnc2sc(-c3ccccc3)cc2c1=O)c1cccc(C)c1`, the Potency is 12 µM (active). Take `CCc1nc(N)c(C#N)c(-c2ccco2)c1C`: the “activity, negative = inhibition” value was -17.2%. Take `O=C(/C=C/Nc1ccc(F)c(Cl)c1)c1ccco1`: the Potency is 1.69 µM (active). With `CC(C)N(C(=O)COC(=O)c1ccccc1C(=O)c1ccc(Cl)c([N+](=O)[O-])c1)C(C)C`, the “activity, negative = inhibition” value is 10.7%.

As to `COc1ccc(OC)c(C(=O)Nc2c(O)ccc3ccccc23)c1`, the Potency was 15.1 µM (active). Regarding `FC(F)(F)c1cc(-c2cccs2)nc(NCc2ccco2)n1`, the “activity, negative = inhibition” value is -2%.

For `O=C(NC(=S)Nc1ccccc1O)c1ccccc1Cl`, the Potency was 8.49 µM (active).

Turning to `CCn1c(=O)oc2cc(NC(=O)CCl)ccc21`, the “activity, negative = inhibition” value is 1.74%.

For the molecule `O=C(NC(=S)Nc1ccc(Br)cn1)c1cccs1`, the Potency is 0.19 µM (active).

For the molecule `CCc1c(C)sc(NC(=O)c2ccco2)c1C#N`, the Potency was 12 µM (active). On to `O=C(Nc1nc2ccc(F)cc2s1)c1ccc([N+](=O)[O-])o1`, for which the Potency was 2.13 µM (active). Consider `Cc1cccc2cc3c(nc12)-c1ccccc1C3=O`, for which the Potency is 10.7 µM (active).

For `O=C(CNC(=S)NC(=O)c1ccccc1Br)c1ccccc1`, the “activity, negative = inhibition” value is -2.89%. As to `COC(=O)c1cc2c(s1)-c1cc(F)ccc1OC2`, the “activity, negative = inhibition” value was -13.2%. Regarding `COc1ccccc1Cc1c(-c2ccco2)nc2c3ccccc3ccn12`, the Potency is 0.301 µM (active). Turning to `O=c1oc2ccccc2nc1/C=C(\O)c1ccc(Br)cc1`, the Potency is 6.01 µM (active). For `N#C/C(=C\C=C\c1ccccc1[N+](=O)[O-])C(=O)NC1CCCCC1`, the “activity, negative = inhibition” value was -27.7%.

With `COc1ccc([N+](=O)[O-])cc1C1NN=C(c2ccccc2O)S1` (stereo not given), the Potency is 8.49 µM (active). As for `COc1nc2ccc(C)cc2cc1-c1noc(-c2ccccc2)n1`, the “activity, negative = inhibition” value is -6.47%.

Regarding `Cc1cccc(-c2n[nH]c(=S)n2/N=C/C=C/c2ccco2)c1`, the Potency is 10.7 µM (active). Regarding `COC(=O)c1scc(C)c1NC(=O)c1ccc(Cl)cc1`, the “activity, negative = inhibition” value was 5.2%.

For the molecule `c1ccc2nc3c(ccc4ccccc43)cc2c1`, the Potency is 1.35 µM (active). On to `N#Cc1c(-c2ccco2)cc(-c2ccccn2)nc1N`, for which the Potency is 12 µM (active). On the same count and under the same terms, with `Brc1ccccc1C1N=C(c2ccccc2)NO1` (stereo not given) the figure was 1.35 µM (active). Turning to `C/C(=N\NC(=O)COc1ccccc1[N+](=O)[O-])c1cccs1`, the Potency is 9.53 µM (active).

(Values after PubChem BioAssay AID651597 (National Center for Advancing Translational Sciences (NCATS), 2012).)
